Screening results as filed in PubChem.
KDM5B inhibitor = inhibitors of human KDM5B histone demethylase; Q9UGL1; AID 1347165; hit rate 2.6% among 220,000; KDM5B demethylase, FDH-coupled NADH fluorescence (FDH is formaldehyde dehydrogenase); Potency, µM (series often up to 57.7 µM), most hits filed as inhibitors; active = well fitted inhibition curve with a large enough effect; inconclusive = small, poorly fitted or top-dose-only effect; inactive = no such curve, though single readings can be large or run the other way; also: potency is read from the fitted curve at half-maximal effect; 0% is about no effect; nearly all actives have a fitted effect of over 70% in size
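qHTS format, multiple compound concentrations. Buffer 50 mM HEPES pH 7.5/0.01% Tween-20; 200 nM KDM5BΔAP final; 10 min compound preincubation; substrate-mix levels 12.5 µM peptide, 25 µM α-KG, 0.25 mM NAD⁺; 30 min RT; ΔRFU.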
IP6K1 inhibitor = IP6K1 kinase inhibition. Q92551. IP6K1 kinase, ADP-Glo luminescence, 2 h; active compounds read low. activity change, % (series mostly up to about 58 µM). hit rate 0.81% among 140,000; in the data active = activity change below about -25%; also: % is scaled to controls: 0 for no effect and ±100 for the full control effect
Target sequence (Q92551 whole entry, looked up): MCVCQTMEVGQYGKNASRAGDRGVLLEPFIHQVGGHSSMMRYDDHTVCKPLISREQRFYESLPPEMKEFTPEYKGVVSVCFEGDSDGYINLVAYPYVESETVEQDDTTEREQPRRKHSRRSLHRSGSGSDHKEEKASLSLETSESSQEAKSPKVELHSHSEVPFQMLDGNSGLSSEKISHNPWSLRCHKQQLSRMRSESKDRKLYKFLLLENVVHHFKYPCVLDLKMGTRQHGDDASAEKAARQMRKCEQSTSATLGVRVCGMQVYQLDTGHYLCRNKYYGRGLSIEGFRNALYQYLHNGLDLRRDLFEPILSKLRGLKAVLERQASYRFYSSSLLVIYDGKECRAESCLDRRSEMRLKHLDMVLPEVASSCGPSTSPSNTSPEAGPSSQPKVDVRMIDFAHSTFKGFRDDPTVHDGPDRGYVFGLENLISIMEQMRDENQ
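ADP-Glo luminescence measures ADP made by human IP6K1 during a 2 h RT reaction with ATP/IP6 (mix at 1.3 mM/130 uM); top library doses 57.5 and 19.1 uM final.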
* marks the source's active call; other numbers are inactive results; i = inactive; ? = inconclusive; . = no result given. A selection: hits, their analogues and other compounds. The true share with any hit is near 2.7%.

SMILES	KDM5B inhibitor	IP6K1 inhibitor
CCCCn1nc(C2CCOC2)nc1-c1cnc(NC)nc1 (configuration not stated)	25.1µM*	-1.4
Cn1ncc2c(C(=O)Nc3ccc(F)cc3)cc(-c3cccc(C(F)(F)F)c3)nc21	.	0.6
CN1CCN(c2ccc(-c3cccc(N)c3)nn2)CC1	i	-10.0
N#Cc1nc(-c2cccc(Cl)c2)oc1NCCCn1ccnc1	i	.
O=C(c1ccsc1)N1CCc2c(nc3cc[nH]n3c2=O)C1	25.1µM*	27.2
O=C(NCc1cccc(C(F)(F)F)c1)c1ccc2nnc(Cc3ccc(Cl)cc3)n2c1	.	12.4
Cn1ncc2c(C(=O)NCC(F)(F)F)cc(-c3cccc(F)c3)nc21	.	9.7
CCN(CCOc1ccc(F)cc1)C(=O)c1cnc(NC(C)C)nc1	28.2µM*	-2.7
CN(C)c1ccc(CC(=O)N2CC[C@@](C)(O)[C@@H](O)C2)cc1	i	14.2
Cn1cnc2cc(-c3ccc(F)cc3)cc(C(=O)NCC3CCOCC3)c21	35.5µM*	-7.5
Cn1nc(C(=O)N2CCSCC2)c2ccccc2c1=O	i	.
COC(=O)c1sccc1NC(=O)N1CCCC1Cc1noc(Cc2ccccc2)n1 (configuration not stated)	.	15.0
COC(=O)c1ccc(OCc2ccc(C#N)cc2)c(OC)c1	i	.
O=C(NCc1cccnc1)c1nn(-c2ccccc2F)nc1CO	?	7.7
C=CCN(CCC(=O)NC(=O)NC)Cc1ccccc1	i	.
COc1ccc(Cc2nc3nccc(-c4ccc(OC)cc4)n3n2)cc1	14.1µM*	2.3
O=C(Nc1ccc(Cl)cc1)c1cc2n(n1)CC(c1ccc3c(c1)OCO3)OC2 (configuration not stated)	28.2µM*	7.7
CCCCCCCCOc1ccc(/C=C(/C#N)C(=O)NCc2ccccc2)cc1	i	.
S=c1[nH]c(-c2ccc(Cl)cc2Cl)cs1	i	.
COC(=O)C(OC(=O)c1[nH]c(C)c(C(C)=O)c1C)c1ccccc1Cl (configuration not stated)	i	.
COc1ccc2c(C)c(CC(=O)Nc3ccccc3F)c(=O)oc2c1C	i	.
O=C(Nc1cccc(C(F)(F)F)c1)c1cnc2c(c1)N(Cc1ccccc1)CCC2	7.08µM*	1.6
COCCNC(=O)C1(C)CN(C)Cc2ccc(Nc3ccccc3)nc21 (configuration not stated)	i	12.1
COc1ncccc1C(=O)N1CCc2onc(-c3cccc4ccccc34)c2C1	?	-5.9
CNC(=O)c1cccc(NC(=O)c2cccc3cccnc23)c1	i	.
SMILES	KDM5B inhibitor	IP6K1 inhibitor
O=C(CCC1CCCN(S(=O)(=O)c2cccc(F)c2)C1)Nc1ccc(F)cc1 (configuration not stated)	.	0.9
COc1cccc(-c2ccnc3nc(-c4cccs4)nn23)c1	?	11.6
C[C@@H](NC(=O)c1cccnc1)c1onc(-c2cccnc2)c1C(=O)O	i	12.6
O=C(NCc1cccs1)c1cc(-c2cccnc2)c2nncn2n1	100µM*	12.8
CCCc1cc(=O)n2nc(N(C)CC(=O)Nc3cc(Cl)ccc3C)sc2n1	i	.
COc1ccc(C(=O)Nc2oc3ccccc3c(=O)c2-c2ccc(Cl)cc2)cc1OC	i	.
C#CCNC(=O)c1nc(-c2cccc(C(F)(F)F)c2)c2cnccn12	31.6µM*	0.0
O=C(Nc1ccc(Cl)cc1)c1nc2c(o1)CCN(Cc1ccncc1)CC2	i	1.7
COc1ccc(C(=O)Nc2ccc(-c3noc([C@@H]4CCCN4C)n3)cn2)cc1	i	-14.4
CNc1ccnc(N2CCC(N3CCCC(C(=O)N4CCCC4)C3)CC2)n1 (configuration not stated)	?	-9.4
CC(Oc1ccccc1)C(=O)NCc1nnc2ccc(-c3ccccc3)nn12 (configuration not stated)	i	-6.7
CCC(C)(C)NC(=O)c1ccc(-c2nnc3ccc(NC(=O)C4CC4)cn23)cc1	?	4.2
Cc1cc(OCc2nnc(SCc3cc(=O)c4cc(C(N)=O)ccc4[nH]3)n2C)cc(C)c1Cl	i	.
CCc1noc(C)c1C(=O)Nc1sc(C)cc1C(=O)OC	i	.
Nc1ccc2ncnc(N3CCCC3)c2c1	28.2µM*	6.0
COCCn1ccc2c(C3=CCOCC3)nc(-c3cccc4[nH]ncc34)cc21	28.2µM*	-6.8
CC(C)CCNc1nc(C(=O)Nc2ccc(Cn3cncn3)cc2)cs1	i	.
NC(=O)CO[C@@H]1CO[C@H]2[C@@H]1OC[C@@H]2NC(=O)Nc1cccc2ccccc12	28.2µM*	-12.7
CSc1cccc(NC(=O)Cn2ccn3nc(-c4ccc(F)cc4)c(CO)c3c2=O)c1	i	8.4
CN(Cc1cccs1)C(=O)/C=C/c1nc2ccccc2s1	i	.
CCc1cnc(N2CCC(Oc3cnc4c(ccn4CCN[S+](C)(=O)[O-])c3)CC2)nc1	28.2µM*	-13.3
CCC(Cn1ccnc1)NC(=O)c1cccc(NCc2ccc(F)cc2)c1 (configuration not stated)	20µM*	10.1
O=Cc1c(-c2ccccc2)cc2ccccn12	i	.
CCO[C@H]1CN(C(=O)c2cc(OC)nc3ccccc23)C[C@@H]1O	?	6.4
O=C(Nc1ccccc1)c1nc2c(o1)CCN(Cc1ccc(F)c(Cl)c1)CC2	28.2µM*	-12.5
SMILES	KDM5B inhibitor	IP6K1 inhibitor
O=C(NCc1nnc2cc(-c3nc(C4CC4)no3)ccn12)c1cccc(Cl)c1	14.1µM*	33.4
COc1ccc(Nc2ccnc(N3CCC(C(=O)NCc4ccc(F)cc4)CC3)n2)cc1	.	2.5
CCn1ccnc1CN(C)Cc1cn(Cc2ccccc2)nc1-c1cc2ccccc2o1	i	20.4
O=C(NC1CCN(c2cc(-c3ccc(F)cc3)[nH]n2)C1)c1c[nH]c2ccccc12 (configuration not stated)	14.1µM*	0.0
COc1cccc(-c2cc3c(=O)n(CCNC(=O)c4ccc(C(C)(C)C)cc4)ccn3n2)c1	25.1µM*	-13.7
COc1ccc(C(=O)NC2CCCCNC2=O)cc1OC (configuration not stated)	i	.
CCOc1ccccc1C(=O)Nc1ccc(C(F)(F)F)oc1=O	i	.
O=C(c1ccccc1)N1CCC2(CC1)NCc1ccccc1NC2=O	89.1µM*	15.9
COc1ccc(NC(=O)COc2cccc3c2CCN(Cc2cccnc2)C3=O)c(OC)c1	i	.
C[S+](=O)([O-])c1ccc(-c2nc(C(=O)NCc3cccnc3)n3ccccc23)cc1	i	-5.3
COc1ccc2cc(-c3[nH]ncc3CN3CCCC3c3nonc3C)ccc2c1 (configuration not stated)	i	.
CC(C)(CC(=O)O)CC(=O)N[C@H]1C[C@H]2C(=O)Nc3ccc(-c4cccs4)cc3C(=O)N2C1	?	-9.5
O=C(Nc1cccc(Cl)c1)c1ccc2ccccc2n1	i	.
CN(C)C(=O)N1CCCn2nc(CNC(=O)c3ccc4[nH]ccc4c3)cc2C1	?	24.2
COc1cc2nc(Cl)nc(N)c2cc1OC	.	8.4
CCN1C(=O)CCC2(C(=O)NCc3cccc(C(F)(F)F)c3)CCCC=C12 (configuration not stated)	.	9.3
